Experimental data: PubChem BioAssay (NCATS)
Inconclusive results are not listed. Entries that show only a call come without a potency. The source made the active and inactive calls. The call rests on the fitted dose curve; in most records, active means well fitted inhibition curve with a large enough effect; inconclusive means small, poorly fitted or top-dose-only effect; inactive means flat fitted curve, though single readings scatter.

These compounds were tested against Luciferin 4-monooxygenase (Photinus pyralis) (UniProt P08659) (assay: Biochemical firefly luciferase enzyme assay for NPC (AID 624030; further: nearly all actives have a fitted effect of over 70% in size)). Settings: purified P. pyralis luciferase, luminescence, 5 min; series mostly up to 58.6 µM.
Luciferin 4-monooxygenase (Photinus pyralis), sequence (P08659 whole entry, looked up): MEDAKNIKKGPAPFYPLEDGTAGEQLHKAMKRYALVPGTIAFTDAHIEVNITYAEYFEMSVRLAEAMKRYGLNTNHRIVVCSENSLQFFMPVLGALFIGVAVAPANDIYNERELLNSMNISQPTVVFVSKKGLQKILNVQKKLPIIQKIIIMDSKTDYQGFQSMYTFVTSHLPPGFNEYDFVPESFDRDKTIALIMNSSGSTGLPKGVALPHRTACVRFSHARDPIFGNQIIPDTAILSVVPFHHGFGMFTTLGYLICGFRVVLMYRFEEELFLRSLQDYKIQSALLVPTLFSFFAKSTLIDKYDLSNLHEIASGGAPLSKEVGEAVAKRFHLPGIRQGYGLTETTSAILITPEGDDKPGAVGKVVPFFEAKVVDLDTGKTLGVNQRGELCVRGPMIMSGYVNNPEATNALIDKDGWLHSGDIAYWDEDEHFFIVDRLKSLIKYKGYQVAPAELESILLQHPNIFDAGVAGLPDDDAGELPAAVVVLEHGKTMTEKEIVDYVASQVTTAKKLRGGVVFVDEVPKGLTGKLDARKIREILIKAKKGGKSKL
Method in brief: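 Direct inhibition of firefly luciferase enzyme (10 nM final, 50 mM Tris Acetate) assessed by luminescence within 5 minutes. Percent activity scaled between DMSO and PTC124 positive control, with concentration-effect curves classified by fit quality and response.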
Potency means the concentration at half of the fitted maximal effect.

Row | Compound | Potency
1 | O=C(CCN1CCN2CCCC2C1)N1c2ccccc2Sc2ccc(Cl)cc21 (configuration not stated) | inactive
2 | NS(=O)(=O)c1ccc(Cl)c(S(N)(=O)=O)c1 | inactive
3 | Nc1nc(-c2ccccc2)c(Br)c(=O)[nH]1 | inactive
4 | COc1ccc(C(=O)c2ccccc2O)c(O)c1 | inactive
5 | N#CCC(=O)NN | inactive
6 | NCCNC(=O)c1ccc(Cl)cn1 | inactive
7 | CCC(CC)(CC(=O)Nc1cccc(/C=C/c2nc(C3CCC3)cs2)c1)C(=O)O | 5.73 µM (active)
